# Assay outcomes: PubChem, The Scripps Research Institute Molecular Screening Center
# Compounds with a hit are over-represented: about 3.4% of the library has one in this group of screens.
# PAFAH2 inh – inhibitors of human PAFAH2; Q99487; recombinant PAFAH2, FP-rhodamine activity probe, fluorescence polarization; inhibition, % at 3.39 µM; 0.99% of 340,000 active; AID 492956;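 active means inhibition above the mean over all tested compounds plus 3 SD, cut at about 30% in these data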;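 further: inhibitors block probe labeling of enzyme so polarization drops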
# PP1 counter – PP1-alpha (human) inhibition in PP5 counter-screen; P62136; purified PP1alpha, OMFP fluorescence; inhibition, % at 6.7 µM; 0.9% of 320,000 active; AID 2235;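 active means inhibition above the mean inhibition of all tested compounds plus 3 SD, computed separately for each screening campaign, cut at about 15% in these data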
# Target sequence (P62136 whole entry, looked up): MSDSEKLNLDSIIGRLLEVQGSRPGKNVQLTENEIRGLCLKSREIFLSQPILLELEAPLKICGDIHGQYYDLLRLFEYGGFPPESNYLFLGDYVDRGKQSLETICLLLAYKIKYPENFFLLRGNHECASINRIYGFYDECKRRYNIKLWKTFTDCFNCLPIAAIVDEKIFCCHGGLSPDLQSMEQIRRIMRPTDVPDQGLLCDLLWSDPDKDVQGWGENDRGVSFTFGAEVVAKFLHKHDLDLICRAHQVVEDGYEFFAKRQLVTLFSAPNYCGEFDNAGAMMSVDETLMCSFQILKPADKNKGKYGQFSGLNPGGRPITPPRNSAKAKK
# PP5 inh – PP5 (human) phosphatase inhibition; P53041; inhibition, % at 6.7 µM; AID 1987; 0.18% of 320,000 active; purified PP5c, OMFP substrate fluorescence;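 active means inhibition above the campaign's mean inhibition across all tested compounds plus 3 SD, cut at about 9.5% in these data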
# pPAFAH inh – pPAFAH (human) enzyme inhibition. Q13093. recombinant pPAFAH, FP-rhodamine probe fluorescence polarization. inhibition, % at 3.39 µM. 1.5% of 330,000 active. AID 463082;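 active means inhibition above the mean inhibition across the screen plus 3 SD, cut at about 25% in these data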;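 further: inhibitors block binding of the rhodamine activity-based probe so polarization drops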
# PAFAH1B3 FP inh – inhibitors of human PAFAH1B3; Q15102; recombinant PAFAH1B3, FP-rhodamine probe, fluorescence polarization; inhibition, % at 3.39 µM; 0.28% of 340,000 active; AID 492972;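 active means inhibition above the screen-wide average of all tested compounds plus 3 SD, cut at about 25% in these data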
# PAFAH1B2 inh – PAFAH1B2 (human) inhibition; recombinant PAFAH1B2, FP-rhodamine activity probe, fluorescence polarization; P68402; AID 492953; inhibition, % at 3.39 µM; 1.2% of 340,000 active;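 active means inhibition above the mean of all tested compounds plus 3 SD, cut at about 24% in these data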
# Target sequence (P68402 whole entry, looked up): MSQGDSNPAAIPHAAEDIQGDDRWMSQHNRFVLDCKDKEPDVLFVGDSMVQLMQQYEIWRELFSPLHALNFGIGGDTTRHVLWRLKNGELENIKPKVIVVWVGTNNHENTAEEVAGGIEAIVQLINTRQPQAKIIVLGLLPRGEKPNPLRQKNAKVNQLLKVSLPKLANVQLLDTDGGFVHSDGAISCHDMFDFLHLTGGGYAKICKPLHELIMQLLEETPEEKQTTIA
# A number is an active result; - = inactive; . = not tested or not shown.
SMILES,PAFAH2 inh,PP1 counter,PP5 inh,pPAFAH inh,PAFAH1B3 FP inh,PAFAH1B2 inh
CSCCC(NS(=O)(=O)c1ccc(Cl)cc1)C(=O)OCC(=O)NC1CC1 (configuration not stated),-,-,-,-,-,-
CC1(c2ccc3ccccc3c2)NC(=O)N(CC(=O)Nc2cccc(S(=O)(=O)N3CCOCC3)c2)C1=O (configuration not stated),-,-,-,33,-,-
CN(CC(=O)NCC(=O)Nc1ccc(F)cc1)CC(=O)Nc1ccc(Cl)c(C(F)(F)F)c1,-,.,.,.,-,28
O=C(NNS(=O)(=O)c1ccc(Br)cc1)C1CCCCC1,-,-,-,-,-,28
Cc1cccc(N=C2NC(=O)/C(=C/c3cccn3C)S2)c1C,-,-,-,32,-,-
CC(C)c1ccc(N(C)C(=O)Cc2c(C(=O)O)n(C)c3ccccc23)cc1,-,-,-,-,-,-
Cc1ccc(CN(C)C(=O)CCc2nc3sc4c(c3c(=O)[nH]2)CCCC4)o1,-,-,-,-,-,-
O=C(O)/C=C\C(=O)Nc1ccc(N2CCN(c3ccc(Cl)cc3)CC2)cc1,-,-,-,-,-,25
COc1cccc(-c2nn3c(-c4ccccn4)nnc3s2)c1,-,17,-,-,-,-
O=C(NCCO)c1ccc(Oc2ccc(C(F)(F)F)cc2[N+](=O)[O-])cc1,-,-,-,-,-,-
CCCCC[C@@H]1C=C(C(=O)O)[C@H](c2ccc(F)cc2)N1S(=O)(=O)c1ccc(C)cc1,-,.,.,-,-,25
CC1CCCC(NC(=O)CSc2n[nH]c(=O)n2Cc2ccccc2)C1C (configuration not stated),.,.,.,-,.,.
CCOc1ccc(Br)cc1S(=O)(=O)Nc1cccc(S(=O)(=O)N(C)C)c1,-,-,-,-,-,-
CCOc1ccc(C(=S)N2CCCC2)c(OCC)c1,-,-,-,-,-,-
CCN(C(=O)COC(=O)c1ccc(-n2c(C)ccc2C)cc1)c1c(N)n(Cc2ccccc2)c(=O)[nH]c1=O,-,.,.,.,-,-
COc1ccc(S(=O)(=O)N(C)C[C@H]2Oc3c(NC(=O)Nc4c(C)noc4C)cccc3C(=O)N([C@@H](C)CO)C[C@H]2C)cc1,-,.,.,-,-,-
O=c1c2ccccc2nc(COc2ccccc2)n1/N=C/c1cc([N+](=O)[O-])ccc1O,-,-,-,26,-,-
O=c1oc2cc(O)c(Cl)cc2c2ccccc12,-,-,-,-,-,-
C[C@H](CO)N1C[C@H](C)[C@@H](CN(C)Cc2ccc(-c3ccccc3)cc2)Oc2c(NC(=O)Nc3ccc4c(c3)OCO4)cccc2C1=O,-,.,.,-,-,-
c1ccc(-c2csc3ncnc(NCC4COc5ccccc5O4)c23)cc1 (configuration not stated),-,-,-,34,-,-
Cc1ccccc1-n1nnnc1SCC(=O)NNC(=O)c1ccc(NC(=O)CC#N)cc1,-,-,-,-,-,-
CC(OC(=O)CC1CCCC1)C(=O)Nc1ccc(S(N)(=O)=O)cc1 (configuration not stated),-,-,-,-,-,-
CN(CC(=O)Nc1ccc(Cl)c(Cl)c1)C(=O)C12CC3CC(CC(C3)C1)C2,-,-,-,-,-,26
O=C(O)C(CCC(C(=O)O)c1ccccc1)c1ccccc1 (configuration not stated),-,.,.,.,-,-
O=C(O)Cc1ccc(O)cc1,-,-,-,-,-,-
SMILES,PAFAH2 inh,PP1 counter,PP5 inh,pPAFAH inh,PAFAH1B3 FP inh,PAFAH1B2 inh
CC(NC(=O)C1CCC(CNS(=O)(=O)c2ccc3c(c2)C(C)(C)C(=O)N3C)CC1)c1ccccc1 (configuration not stated),-,-,-,-,-,-
CCCCCCSc1nnc2[nH]c(=O)cc(N)n12,-,-,-,-,-,26
N/C(=N\OC(=O)c1ccc(Cl)cc1Cl)c1ccccc1,-,-,-,-,-,-
O=C(CSc1nc2ccccc2s1)Nc1cc(S(=O)(=O)N2CCOCC2)ccc1O,84,-,-,-,-,87
O=C(CNS(=O)(=O)c1ccccc1)NCC(=O)OCc1ccc(Cl)cc1,-,-,-,-,-,27
CC(Sc1nc(C(F)(F)F)nc2ccccc12)C(=O)NC1CCCC1 (configuration not stated),-,.,.,.,-,-
CCc1ccc(NC(=O)CSc2nc(CSc3ccc(C)cc3)cc(=O)[nH]2)cc1,-,-,-,27,-,54
CCCC(=O)N1CCN(c2ccc(NC(=O)c3sc4ccccc4c3Cl)cc2)CC1,-,16,-,-,-,-
CCOc1cc(/C=N/NC(=O)Cn2nc([N+](=O)[O-])cc2C)cc(Br)c1OCc1ccccc1F,-,-,-,-,-,-
COc1ccccc1N(CC(=O)NCCSCc1ccc(C)cc1)S(=O)(=O)c1ccccc1,-,-,-,-,-,26.8
CCN(CC(=O)Nc1ccc(OC)cc1)C(=O)CN1C(=O)NC(C)(c2ccc3ccccc3c2)C1=O (configuration not stated),-,-,-,-,-,-
CCN(Cc1ccccc1)c1ccc(/C=N/NS(=O)(=O)c2ccc(C)c([N+](=O)[O-])c2)cc1,-,-,-,-,-,28
COC(=O)c1c(NC(=O)COC(=O)[C@@H](NS(=O)(=O)c2cccc(Cl)c2)C(C)C)sc2c1CCC2,-,15,-,-,-,-
CCCCCCCCn1c(=O)c(C(=O)OCC)c(O)c2ccccc21,-,-,-,-,-,24
Nc1ccc(NC(=O)c2ccc(C(=O)Nc3ccc(N)cc3)cc2)cc1,-,16,-,-,-,-
C/C(=C1/SC(N2CC(C)OC(C)C2)=NC1=O)c1ccccc1 (configuration not stated),-,-,-,28,-,-
CCOC(=O)c1ccc(NC(=O)C2CCN(C(=O)c3ccc(OC)c(OC)c3)CC2)cc1,-,-,-,29.1,-,-
O=C1C(NS(=O)(=O)c2ccc(Br)cc2)=C(N2CCCCC2)C(=O)c2ccccc21,-,-,-,-,-,-
Cc1c(C(=O)N/N=C/c2cccnc2)nnn1-c1nonc1N,-,-,-,-,-,-
CCNC(=S)NNC(=O)c1cc(-c2ccc(OCC)cc2)nc2ccccc12,-,-,-,27,-,-
CC1=CC2C(C(O)CC3(C)C2CC(C)C32OCOC23COCO3)C2(C)C/C(=C\O)C(=O)C=C12 (configuration not stated),-,.,.,.,-,-
CC(=O)Nc1ccc(S(=O)(=O)NCC(=O)N2CCN(S(=O)(=O)c3cccs3)CC2)cc1,-,-,-,-,-,-
COc1ccccc1CNC(=O)COC(=O)c1ccc(C(=O)c2ccccc2)cc1,-,.,.,-,-,47
COc1ccc(NC(=O)c2cc([N+](=O)[O-])ccc2N2CCCC2)cc1S(N)(=O)=O,-,.,.,.,-,-
Cn1cccc1C(=O)OCC(=O)Nc1cccc(S(=O)(=O)N2CCOCC2)c1,-,-,-,-,-,-
Cc1ccc(O)c(N=CC2=C(O)c3ccccc3C2=O)c1,-,-,-,30,-,-
O=c1[nH]c2c(s1)C(c1ccccc1)C1C3CCC(C3)C1S2 (configuration not stated),-,-,-,-,-,41
CCc1ccc(-c2cc(C(=O)Nn3cnnc3)c3ccccc3n2)cc1,-,-,-,-,-,72
CCN(C1CCCCC1)S(=O)(=O)CCNC(=O)c1ccccc1,-,-,-,-,-,-
O=C(Nc1ccccc1N1CCOCC1)C1CCCO1 (configuration not stated),-,.,.,-,-,-
